Screens (PubChem BioAssay)
The list is not random: actives were taken first. Their share in the collection is about 10%.
BAZ2B block: BAZ2B (human) inhibition. AlphaScreen BAZ2B-H3K14Ac peptide displacement. Potency, µM (series often up to 114 µM), hits mostly inhibitors. Q9UIF8. 360,000 compounds, 4.4% hits; also: nearly all actives have a fitted effect of over 60% in size
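Complex of BAZ2B and biotin-H3K14Ac (50 nM apiece) forms over 30 min at RT, then faces library compounds up to 110 uM for another 30 min; AlphaScreen beads added, 20 min dark incubation, luminescence read.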
CtBP-E1A inh: blocks the CtBP interaction with E1A. AlphaScreen GST-E1A/His-CtBP binding, 1536-well; stronger effect = lower value. activity change, % (no concentration beside the values). 340,000 compounds, 0.49% hits. AID 651724; in the data active = activity change below about -65%; inconclusive = mostly about -30% to -63%
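Homogeneous bead-based format: GST-tagged E1A captured on glutathione donor beads, His-tagged CtBP on nickel acceptor beads; compounds precede bead addition by 2 h at 37 °C.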
Six1-Eya2 blk: inhibitors of human Six1/Eya2 interaction; AlphaScreen GST-Six1/His-Eya2 binding, biochemical; stronger effect = lower value; activity change, % (concentration not given with the values); 360,000 compounds, 0.56% hits; AID 651725; in the data active = activity change below about -65%; inconclusive = mostly about -30% to -63%
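Compounds are tested against tagged Six1 and Eya2 proteins bridged by glutathione donor and nickel acceptor beads; after a one-hour incubation at 37 °C without light, AlphaScreen emission is recorded.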
JMJD2A Tudor inh: inhibitors of human JMJD2A Tudor domain. AlphaScreen JMJD2A-Tudor / H3K4me3 peptide binding. O75164. 390,000 compounds, 4.4% hits. Potency, µM (highest dose often 114 µM), most hits filed as inhibitors; also: nearly all actives have a fitted effect of over 50% in size
G9a block: G9a (human) methyltransferase inhibition; Q96KQ7; G9a H3K9 monomethylation, AlphaScreen, 2 h; Potency, µM (highest dose often 102 µM), actives largely listed as inhibitors; 350,000 compounds, 8.8% hits; AID 504332; also: nearly all actives have a fitted effect of over 75% in size
Target sequence (Q96KQ7 913-1193 limits assumed): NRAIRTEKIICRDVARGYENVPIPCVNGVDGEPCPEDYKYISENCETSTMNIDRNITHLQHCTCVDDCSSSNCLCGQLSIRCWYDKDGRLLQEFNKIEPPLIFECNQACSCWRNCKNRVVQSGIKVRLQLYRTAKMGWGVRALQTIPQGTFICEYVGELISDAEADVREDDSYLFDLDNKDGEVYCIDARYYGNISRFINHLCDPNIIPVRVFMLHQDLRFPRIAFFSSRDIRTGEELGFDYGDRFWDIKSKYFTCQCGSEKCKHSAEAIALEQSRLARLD
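Quantitative HTS format: methyltransferase activity on a biotin-tagged H3K9 peptide is measured by AlphaScreen, using a rabbit anti-monomethyl-H3K9 antibody with streptavidin donor and anti-IgG acceptor beads. Final levels are 20 nM enzyme, 500 nM peptide, 20 uM SAM; 2 h RT.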
HP1b binding inh: inhibitors of HP1-beta chromodomain binding to methylated histone tails; AID 540317; Potency, µM (titrated, usually from 114 µM), usual class: inhibitors; AlphaScreen HP1-beta / biotin-H3K9me3 peptide binding; 390,000 compounds, 0.56% hits; also: nearly all actives have a fitted effect of over 70% in size
Target sequence (P83916 whole entry, looked up): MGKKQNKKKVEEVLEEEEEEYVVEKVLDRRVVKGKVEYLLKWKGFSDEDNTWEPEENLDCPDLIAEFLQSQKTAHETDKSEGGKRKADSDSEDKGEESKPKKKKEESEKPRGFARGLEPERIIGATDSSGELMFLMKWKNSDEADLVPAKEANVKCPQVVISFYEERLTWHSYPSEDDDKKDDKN
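AlphaScreen: HP1-beta (50 nM) preformed 30 min with biotin-H3(1-18)K9me3 peptide (50 nM) in PBS pH 7.4, 0.01% Tween-20. Compound added for 30 min at RT, then streptavidin donor/nickel chelate acceptor beads (10 ug/mL) for 30 min.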
Of the large screens only hits and unclear results are named; the others gave an inactive call. Unless noted, calls follow the shape of the dose curve; as a rule, active = well fitted inhibition curve with a large enough effect; inconclusive = small, poorly fitted or top-dose-only effect; inactive = no such curve, though single readings can be large or run the other way.

CN(C)c1ccc(NC(=O)COC(=O)CNC(=O)c2cccs2)cc1	BAZ2B block inconclusive, JMJD2A Tudor inh inconclusive (no result: CtBP-E1A inh)
CCOc1cccc(C(=O)NC(=S)Nc2ccc(N3CCN(CC)CC3)cc2)c1	BAZ2B block 35µM, JMJD2A Tudor inh 56µM, G9a block 14µM, HP1b binding inh inconclusive
COc1ccc(/C=N/N=C2/NC(=O)C(CC(=O)O)S2)cc1OCc1ccc(Cl)cc1Cl (stereo not drawn)	BAZ2B block 50µM, JMJD2A Tudor inh inconclusive, G9a block 79µM
COc1ccc(OC)c2c1nc1n2CCS1	G9a block 1.8µM, HP1b binding inh inconclusive
COc1ccc(S(=O)(=O)N(C)C)cc1NC(=O)c1ccc(OCC(=O)N2CCOCC2)c(OC)c1	G9a block 50µM
O=C(NCc1ccc(Cl)cc1)C1CCN(C(=O)Cc2ccccc2)CC1	BAZ2B block 50µM
CCOc1ccc(/C=N/NC(=O)C2(O)c3ccccc3-c3ccccc32)cc1	JMJD2A Tudor inh 89.1µM
CCCCNCCOc1ccccc1-c1ccccc1	BAZ2B block inconclusive, JMJD2A Tudor inh 3.5µM, G9a block inconclusive, HP1b binding inh inconclusive
O=C(Cc1ccc([N+](=O)[O-])cc1)N/N=C/c1ccc([N+](=O)[O-])o1	BAZ2B block inconclusive, G9a block inconclusive (no result: CtBP-E1A inh)
CC(C)(C)c1ccc(-c2nc(C=O)c3ccccn23)cc1	none
COc1ccc(OC)c(CN2CCN(C(=O)c3cc4ccccc4cc3O)CC2)c1	JMJD2A Tudor inh inconclusive, G9a block inconclusive
Cc1ccc(Nc2nc(C(=O)N3CCC(C(=O)NCc4ccccc4)CC3)cs2)cc1	none
CCC(C)(C)n1nnnc1C(c1cc2cc(OC)c(OC)cc2[nH]c1=O)N1CCc2ccccc21 (stereo not drawn)	JMJD2A Tudor inh inconclusive, G9a block 45µM
CCOc1ccc(OCC)c(NC(=O)CN2CCN(CC(=O)NC(C)C)CC2)c1	BAZ2B block inconclusive, JMJD2A Tudor inh 28µM, HP1b binding inh inconclusive (no result: CtBP-E1A inh, G9a block)
NCCc1nnc(SCC(=O)c2ccc(Cl)cc2)o1	G9a block inconclusive
COc1ccc(C(=O)Nc2ccccc2C(=O)NCc2cccnc2)cc1OC	G9a block 71µM
O=C(O)C(Cc1ccccc1)N1C(=O)/C(=C/c2cccnc2)SC1=S (stereo not drawn)	JMJD2A Tudor inh 15.8µM (no result: G9a block)
Cc1ccc(-n2nnnc2SCC(=O)Nc2cc(C)on2)c(C)c1	none
O=C(NC(=S)Nc1ccccc1O)c1cncc(Br)c1	none (no result: BAZ2B block, G9a block)
COc1cc(/C=C2/C(=O)ON=C2c2ccccc2)ccc1O	BAZ2B block 50µM, G9a block inconclusive
CC1(C)CC(=O)C(N=Nc2cccc([N+](=O)[O-])c2)=C(O)C1	BAZ2B block inconclusive, JMJD2A Tudor inh inconclusive, G9a block 50µM
CSc1ccc(NC(=O)NCCN2CCc3ccccc3C2)cc1	BAZ2B block inconclusive, JMJD2A Tudor inh inconclusive, G9a block inconclusive
O=C(COc1cccc(F)c1)N1c2ccccc2Sc2ccccc21	Six1-Eya2 blk inconclusive, JMJD2A Tudor inh 56µM, HP1b binding inh inconclusive
Cc1cccc(OCC2=NS(=O)(=O)c3ccccc3N2)c1	G9a block inconclusive
CCCCNC(=O)CN1C(=O)c2c(c3ccccc3n2C)C1c1ccc(OC)cc1 (stereo not drawn)	none (no result: CtBP-E1A inh, Six1-Eya2 blk)
C#CCOCCOCCOCCNc1nc(N2CCN(C(=O)Cn3cc(CCCN=C(N)N)nn3)CC2)nc(N2CCN(C(=O)[C@H]([C@@H](C)O)n3cc(CCCCN)nn3)CC2)n1	none
O=C(Nc1ccccc1)[C@@H]1[C@@H]2C(=O)N(c3ccc(F)cc3)C(=O)[C@@H]2[C@H]2C=CC=NN21	none (no result: G9a block)
CCCn1c(/C=C/c2ccco2)nc2ccccc21	G9a block 8.9µM
COc1cccc(NS(=O)(=O)c2ccc3[nH]cc(C(=O)NC4CCCCC4)c(=O)c3c2)c1	JMJD2A Tudor inh inconclusive (no result: BAZ2B block, CtBP-E1A inh, Six1-Eya2 blk)
Cc1cc(C)nc(N/N=C/C2=C(N3CCOCC3)C(=C\c3ccc(Cl)cc3)/CC2)n1	JMJD2A Tudor inh inconclusive, G9a block inconclusive
COc1ccc(-c2nc3ccc(NC(=O)CO)cc3c(=O)n2Cc2cccc(Cl)c2)cc1COc1ccc(NC(C)=O)cc1	JMJD2A Tudor inh 56µM (no result: BAZ2B block, CtBP-E1A inh, Six1-Eya2 blk, G9a block)
O=C(CSc1nnc(-c2ccccc2)o1)OCc1ccccc1	none
COP1(=O)CC(O)C(O)C(COCc2ccccc2)O1 (stereo not drawn)	none (no result: BAZ2B block, CtBP-E1A inh, Six1-Eya2 blk, G9a block)
CCCCCCCCCc1nc(N)n[nH]1	none (no result: G9a block)
COc1ccc(OC)c(S(=O)(=O)CC(=O)c2cc3ccc(OC)cc3oc2=O)c1	BAZ2B block inconclusive (no result: CtBP-E1A inh)
COc1ccc(N2CCN(C(=O)c3cc4c(s3)CCCCC4)CC2)cc1	BAZ2B block 13µM, CtBP-E1A inh inconclusive, Six1-Eya2 blk inconclusive, JMJD2A Tudor inh 50µM, G9a block inconclusive, HP1b binding inh inconclusive
